From PubChem BioAssay
This is a sample that favours compounds with a hit; in the whole collection about 0.43% have one here.
CXXC DNA block: inhibitors of human MLL CXXC domain-DNA interaction; actives 0.037% (n = 290,000); Q03164; Potency, µM (series often up to 115 µM), hits mostly inhibitors; AID 2662; MLL-CXXC / FITC-HOXA9 DNA fluorescence polarization; active = well fitted inhibition curve with a large enough effect in the polarisation, with a control signal flat, not every such curve was filed as active; inconclusive = small, poorly fitted or top-dose-only effect, or effect the other way, or a change in a side signal; inactive = no such curve, though single readings can be large or run the other way; the % refers to the polarisation
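Purified MLL-CXXC (added from a 7 uM solution) was preincubated 5 min at ambient with pinned compounds in 50 mM Tris-HCl pH 7.5, 50 mM NaCl, 1 mM DTT, 0.05% BSA. Fluorescein-labeled HOX-A9 DNA (50 nM solution) followed, 30 min, then polarization read.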
Tb PFK inh-1: T. brucei PFK enzyme inhibition; T. brucei PFK, ADP-Glo luminescence; Potency, µM (titrated, usually from 57.5 µM), actives largely listed as inhibitors; O15648; actives 0.17% (n = 330,000); note: nearly all actives have a fitted effect of over 60% in size
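PFK 1.25 nM, F6P 0.5 mM, ATP 0.1 mM, 0.1 M TEA pH 8.0, 5 mM MgCl2, 0.01% Tween20, 0.1% BSA; 45 min RT. ADP-Glo readout. qHTS titration up to 57 uM; curves fitted, compounds curve-classed.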
Menin-MLL TR inh: menin-MLL binding inhibition, Texas Red mutant peptide | O00255 | Menin + Texas Red MLL mutant peptide, fluorescence polarization | Potency, µM (doses to about 61.6 µM), hits mostly inhibitors | actives 0.23% (n = 270,000) | AID 1768; active = well fitted inhibition curve with a large enough effect in the polarisation, with a control signal flat, not every such curve was filed as active; inconclusive = small, poorly fitted or top-dose-only effect, or effect the other way, or a change in a side signal; inactive = no such curve, though single readings can be large or run the other way; the % refers to the polarisation
Menin-MLL FL inh: menin-MLL binding inhibition, fluorescein peptide; Fluorescence polarization, fluorescein-MLL peptide displacement from menin; 290,000 tested, under 10 active; FP activity change, % at 61.4 µM; active = well fitted curve in the direction sought with a large enough effect in the polarisation, not every such curve was filed as active; inconclusive = small, poorly fitted or top-dose-only effect, or effect the other way, or a change in a side signal; inactive = no such curve, though single readings can be large or run the other way; the % refers to the polarisation
GoLoco inh red: blocks human Gai1 binding to RGS12 GoLoco peptide, red readout | P63096 | Gai1:RGS12 GoLoco peptide FP, rhodamine, 10 min | Potency, µM (series often up to 61.6 µM), most hits filed as inhibitors | actives 0.44% (n = 230,000); active = well fitted inhibition curve with a large enough effect, not every such curve was filed as active; inactive = no such curve, though single readings can be large or run the other way; note: nearly all actives have a fitted effect of over 30% in size
Target sequence (P63096 whole entry, looked up): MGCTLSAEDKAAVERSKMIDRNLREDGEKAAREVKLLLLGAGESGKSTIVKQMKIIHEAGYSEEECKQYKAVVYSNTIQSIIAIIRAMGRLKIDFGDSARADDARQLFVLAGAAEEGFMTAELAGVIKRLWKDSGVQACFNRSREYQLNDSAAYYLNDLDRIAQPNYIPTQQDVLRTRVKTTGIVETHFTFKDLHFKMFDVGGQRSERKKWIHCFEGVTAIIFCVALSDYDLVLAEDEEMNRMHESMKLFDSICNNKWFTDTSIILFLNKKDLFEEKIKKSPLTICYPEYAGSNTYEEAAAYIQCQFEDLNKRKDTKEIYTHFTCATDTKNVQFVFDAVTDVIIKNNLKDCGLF
TbPFK ATP: inhibits T. brucei PFK measured by ATP depletion | shares compounds with Tb PFK inh-1 | Tb PFK enzyme, ATP depletion, Kinase-Glo Plus luminescence | Potency, µM (top dose mostly 57.5 µM) | actives 47% (n = 1,100) | AID 504636; calls by dose curve; note: nearly all actives have a fitted effect of over 60% in size
Tb PFK inh-2: validation of T. brucei phosphofructokinase inhibitors. shares compounds with Tb PFK inh-1. purified T. brucei PFK, ADP-Glo luminescence, 45 min. Potency, µM (doses to about 57.5 µM), usual class: inhibitors. actives 41% (n = 1,100); note: nearly all actives have a fitted effect of over 60% in size
Hits are given with their value; – = inactive; ? = inconclusive; · = no result given; ! = a repeat was not active; [ ] = remark or other dose. Unless noted, calls come from the whole dose curve; as a rule, active = well fitted inhibition curve with a large enough effect; inconclusive = small, poorly fitted or top-dose-only effect, or effect the other way; inactive = flat fitted curve, though single readings scatter.

SMILES | CXXC DNA block | Tb PFK inh-1 | Menin-MLL TR inh | Menin-MLL FL inh | GoLoco inh red | TbPFK ATP | Tb PFK inh-2
CC(=O)Nc1ccc(C=NNC(=O)c2ccc(NS(=O)(=O)c3cccs3)cc2)cc1 | · | – | · | · | · | · | ·
Cc1cc(=O)[nH]c(Nc2ccc(Cl)cc2)n1 | – | 21µM | – | – | · | 8.5µM | 19µM
CS(=O)(=O)N1CC(C(=O)NC2CCCC2)Oc2ccc(Cl)cc21 (configuration not stated) | – | 19µM | – | – | – | 9.5µM | 24µM
Cc1ccc(Cl)cc1NC(=O)C[n+]1ccc(Cc2ccc([N+](=O)[O-])cc2)cc1 | – | ? | – | – | – | ? | ?
CC1=NOC(=O)/C1=C/c1ccc(N(C)C)cc1 | – | 15.1µM | – | ? | · | ? | 13.5µM
CC1NC(=O)c2ccccc2-n2c1nc1cc(F)ccc1c2=O (configuration not stated) | · | – | · | · | · | · | ·
C=CC(C)(O)CC1[C@@]2(C)CCCC(C)(C)C2CC[C@]1(C)O (some centres not stated) | · | · | – | – | – | · | ·
COc1ccccc1OCc1nnc(SCC(=O)NCc2ccco2)n1Cc1ccco1 | – | ? | – | ? | · | 7.6µM | 7.6µM
C=C(C)C(=O)Nc1cccc(C2=NOC3(C2)C[C@@H](C(N)=O)N(C(=O)/C=C/C=C/C)C3)c1 (some centres not stated) | – | 3.79µM | · | – | – | 0.135µM | 0.19µM
COc1cc(/C=C(\C#N)c2nc3ccccc3s2)cc([N+](=O)[O-])c1O | – | ? | ? | – | – | – | ?
CN(C)c1ccc(C(=S)N2CCN(c3ccc([N+](=O)[O-])cc3)CC2)cc1 | – | 12µM | · | – | 20µM | 8.49µM | 13.5µM
C=C(C)C(=O)Nc1cccc(C2=NOC3(C2)C[C@@H](C(N)=O)N(C(=O)/C(C)=C/C)C3)c1 (some centres not stated) | – | 3.38µM | · | – | – | 0.19µM | 0.169µM
O=C(CN1CCOCC1)Nc1ncc(Cc2cccc3ccccc23)s1 | – | – | – | – | – | · | ·
CN(C)C=Nc1ccc(Cl)c(Cl)c1 | – | 26.9µM | – | – | – | – | –
O=c1c2ccccc2sn1-c1ccccc1 | – | 4.78µM | – | – | 17.8µM | ? | 7.57µM
O=C(Nc1ccc2c(c1)C(=O)NC2=O)c1ccccc1Cl | – | ? | – | – | · | 12µM | 13µM
O=C1C(SCCO)=C(SCCO)C(=O)c2ccccc21 | – | 9.53µM | · | · | 3.55µM! | 0.601µM | ?
O=c1[nH]c2ccsc2c(=O)n1-c1ccc(F)cc1 | – | ? | – | – | – | · | ·
O=S(=O)(c1ccc2c(c1)CCCC2)N1CCNCC1 | · | – | · | · | · | · | ·
Cc1ccc(Cl)c(OCC(=O)Nc2ccc(S(=O)(=O)NC3=NCCCCC3)cc2)c1 | · | – | · | · | · | · | ·
NC(=O)c1c(-c2cccs2)csc1N | – | ? | – | – | – | – | ?
O=[N+]([O-])c1ccc(CNc2cccc(F)c2)s1 | – | 13µM | – | – | · | 5.4µM | 13µM
C/C(=N\NC(=O)Cc1ccc(Cl)c(Cl)c1)c1cccnc1 | – | 19µM | – | – | · | 12µM | ?
COc1c(O)c(O)c2cc(OC)c3c(OC)cc(=O)c4c5c(=O)c(OC)c(C(C)=O)c6c5c(c1CC=6C)c2c34 | · | · | ? | – | · | · | ·
Nc1cc(N)cc(C(=O)Nc2ccc3c(c2)C(=O)NC3=O)c1 | – | ? | – | – | · | ? | ?
SMILES | CXXC DNA block | Tb PFK inh-1 | Menin-MLL TR inh | Menin-MLL FL inh | GoLoco inh red | TbPFK ATP | Tb PFK inh-2
O=c1c2ccccc2oc2c1oc1ccccc12 | · | – | · | · | · | · | ·
CCCCCc1nnc(NC(=O)Cc2cccs2)s1 | – | ? | ? | – | – | ? | ?
O=C(NCc1ccc2c(c1)OCO2)c1ccc2c(c1)OCCO2 | – | – | – | – | – | · | ·
Cc1c(Br)c([N+](=O)[O-])nn1CC(=O)Nc1nccs1 | – | ? | – | – | – | · | ·
O=C(COC(=O)c1ccc(F)cc1F)Nc1ccc2[nH]c(=O)[nH]c2c1 | – | – | – | – | – | · | ·
COc1cccc(-c2nnc3sc(-c4ccccc4)nn23)c1 | – | – | – | – | – | · | ·
O=S(=O)(Oc1ccc(Cl)cc1)c1ccccc1 | · | · | – | – | · | · | ·
OCC[n+]1c2ccccc2nc2ccc(N3CCOCC3)cc21 | – | ? | · | – | – | – | –
COC(=O)c1ccc(C(/C=C/[C@@H](C)C(=O)NCc2cc(C)n(C)n2)NC(=O)OCc2ccccc2)cc1 (some centres not stated) | · | · | – | – | – | · | ·
COc1ccc(-c2cc(=O)c3c(O)cc(O)cc3o2)cc1 | · | – | ? | – | – | · | ·
Oc1ccc(N=Nc2ccccc2-c2nn[nH]n2)c(O)c1 | ? | ? | ? | ? | · | – | ?
O=C(COc1ccc(Cl)cc1)OCC(=O)c1ccc[nH]1 | · | ? | · | · | · | – | ?
O=C(Cc1ccc(Cl)cc1)N/N=C/c1ccccc1 | – | – | ? | – | – | · | ·
Cc1n[nH]c(C)c1Sc1ccccc1N=Cc1cc(Cl)cc([N+](=O)[O-])c1O | – | – | ? | ? | – | · | ·
COc1ccc(N2CCN(S(=O)(=O)CCNC(=O)c3ccc4c(c3)OCO4)CC2)cc1 | · | – | · | · | · | · | ·
O=C(NCc1cccc(Cl)c1)c1ccc2c(c1)OCCO2 | – | 24µM | – | – | · | 13µM | 19µM
Cc1nc2c(cc1N)nc(C)n2Cc1ccccc1 | – | – | – | – | · | · | ·
Cc1cccc(NC(=O)Cn2nc([N+](=O)[O-])c(Br)c2C)n1 | – | 17µM | – | – | – | 12µM | 21µM
COc1ccc(N=C(C)c2c(O)[nH]c(=O)[nH]c2=O)cc1 | – | – | – | – | · | · | ·
CCOCC(=O)Nc1cc(C(=O)Nc2cc(C)cc(C)c2)ccc1Cl | – | – | – | – | – | · | ·
Cc1noc(C)c1COc1ccc(C(=O)Nc2ccccc2)cc1 | – | – | – | – | – | · | ·
COc1ccc(C(=O)Nc2nnc(CC(=O)N/N=C/c3ccc(O)cc3O)s2)cc1 | – | ? | ? | ? | · | – | ?
C=CCn1c(SCC)nc2sc3c(c2c1=O)CCc1ccccc1-3 | – | – | – | – | – | · | ·
O=C(COc1ccccc1F)Nc1ccc(S(=O)(=O)Nc2nccs2)cc1 | – | 4.8µM | – | – | · | 2.1µM | 6µM
Cc1cc(O)cc(O)c1C(=O)OC1(C)C(=O)C=C2C=C(/C=C/CO)OC=C2C1=O (configuration not stated) | · | · | – | ? | – | · | ·
C=C(C)C(=O)Nc1cccc(C2=NOC3(C2)C[C@H](C(N)=O)N(C(=O)c2ccccc2C(=O)c2ccccc2)C3)c1 (some centres not stated) | – | 10.7µM | · | – | – | 0.675µM | 0.849µM
CSS(=O)(=O)c1cccc2cccnc12 | – | 17µM | · | – | – | 21µM | 30µM
CCCCCCCCCCCCCCC/C=C/[C@@H](O)[C@H](NC(=O)CCCCCCCCCCCCC)OC (tested in a mixture with another compound) | – | · | – | – | – | · | ·
Cc1ccc(C(=O)Nc2nnc(CC(=O)N/N=C/c3ccncc3)s2)cc1 | – | – | – | – | – | · | ·
